The text below walks through data of PubChem BioAssay (NCATS).

Records with an inconclusive call do not appear. The source made the active and inactive calls. Calls come from the whole dose curve; as a rule, active = well fitted inhibition curve with a large enough effect; inconclusive = small, poorly fitted or top-dose-only effect; inactive = flat fitted curve, though single readings scatter.

In the assay the test system is NIH3T3. Nature of the assay: Cytotoxic Profiling of Annotated Libraries Using Quantitative High-Throughput Screening (AID 1296008). Note: nearly all actives have a fitted effect of over 60% in size. Conditions: Five cell lines viability, CellTiter-Glo ATP luminescence, 48-72 h; max response: stronger effect = lower value. Summed up:
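Cells exposed to compounds for 48 or 72 hr at 37 degrees Celsius. Viability read as ATP-coupled luminescence with CellTiter-Glo after 10 min at room temperature.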
Consider `C/C(=C\CCC1(C)C2CC3C(C2)C31C)C(=O)O` (stereo unspecified), for which the result was inactive.

For the molecule `CCCC1=CC2=C(CO1)C(=O)C(C)(O)C(OC(=O)c1c(C)cc(OC)cc1O)C2` (stereo unspecified), the molecule was classed as inactive. To `COc1cnc(-n2cnc(C)n2)c2[nH]cc(C(=O)C(=O)N3CCN(C(=O)c4ccccc4)CC3)c12` belongs “inactive”; to `CCCC/C=C\CCCCCc1cc(=O)c2ccccc2n1C`, “inactive”; to `CCN1CCN(C(=O)N[C@@H](C(=O)N[C@@H]2C(=O)N3[C@@H]2SC(C)(C)[C@@H]3C(=O)O)c2ccccc2)C(=O)C1=O`, “inactive”. With `C[C@@H]1O[C@@H](O[C@@H]2[C@@H](O)[C@H](O[C@H]3[C@H](O[C@H]4CC[C@@]5(C)C(CC[C@]6(C)C5CC=C5[C@@H]7CC(C)(C)CC[C@]7(C(=O)O[C@@H]7O[C@H](CO)[C@@H](O)[C@H](O)[C@H]7O)CC[C@]56C)C4(C)C)O[C@H](C(=O)O)[C@@H](O)[C@@H]3O)OC[C@H]2O)[C@H](O)[C@H](O)[C@H]1O` (stereo partly specified) the entry was “inactive”; with `COC(=O)C1=COC(O[C@@H]2O[C@H](CO)[C@@H](O)[C@H](O)[C@H]2O)/C(=C\COC(=O)/C=C/c2ccccc2)C1CC(=O)OCCc1ccc(O)cc1` (stereo partly specified), “inactive”.

For `C=CC(C)(O)CC/C=C(\C)C1CC=C(C)C(=O)O1` (stereo unspecified), the outcome was inactive. On to `COc1cc(/C=C/C(=O)OC[C@H]2O[C@@H](OC3CC(C)=C(C(=O)O)C(C)(C)C3)[C@H](O)[C@@H](O)[C@@H]2O)cc(OC)c1O` (stereo partly specified), for which the call was inactive. To `CC1(C)C[C@H](O)C[C@@]2(C)[C@H]1[C@H](O)C=C1COC(=O)[C@@]12O` belongs “inactive”. To `O=C(O)Cc1cn([C@@H]2O[C@H](CO)[C@@H](O)[C@H](O)[C@H]2O[C@@H]2O[C@H](CO)[C@@H](O)[C@H](O)[C@H]2O)c2ccccc12` belongs “inactive”.
